According to the supplement of paper PMC11732987, “Enantioselective OTUD7B fragment discovery through chemoproteomics screening and high-throughput optimisation” (Communications Chemistry, 2025):

Tests used:
Experiment in all cases: log2 ratio of Biotin-Ahx-Ub-VS probe labelling (fragment/DMSO); higher = less target engagement (more negative = stronger competition), active = hit call of the paper (q ≤ 0.05, log2 ratio ≤ -1)
Details in all cases: compound concentration: 200 uM; treatment time: 3 h
[1] = target: T1, USP42 (UniProt Q9H9J4)
T1 sequence (whole entry): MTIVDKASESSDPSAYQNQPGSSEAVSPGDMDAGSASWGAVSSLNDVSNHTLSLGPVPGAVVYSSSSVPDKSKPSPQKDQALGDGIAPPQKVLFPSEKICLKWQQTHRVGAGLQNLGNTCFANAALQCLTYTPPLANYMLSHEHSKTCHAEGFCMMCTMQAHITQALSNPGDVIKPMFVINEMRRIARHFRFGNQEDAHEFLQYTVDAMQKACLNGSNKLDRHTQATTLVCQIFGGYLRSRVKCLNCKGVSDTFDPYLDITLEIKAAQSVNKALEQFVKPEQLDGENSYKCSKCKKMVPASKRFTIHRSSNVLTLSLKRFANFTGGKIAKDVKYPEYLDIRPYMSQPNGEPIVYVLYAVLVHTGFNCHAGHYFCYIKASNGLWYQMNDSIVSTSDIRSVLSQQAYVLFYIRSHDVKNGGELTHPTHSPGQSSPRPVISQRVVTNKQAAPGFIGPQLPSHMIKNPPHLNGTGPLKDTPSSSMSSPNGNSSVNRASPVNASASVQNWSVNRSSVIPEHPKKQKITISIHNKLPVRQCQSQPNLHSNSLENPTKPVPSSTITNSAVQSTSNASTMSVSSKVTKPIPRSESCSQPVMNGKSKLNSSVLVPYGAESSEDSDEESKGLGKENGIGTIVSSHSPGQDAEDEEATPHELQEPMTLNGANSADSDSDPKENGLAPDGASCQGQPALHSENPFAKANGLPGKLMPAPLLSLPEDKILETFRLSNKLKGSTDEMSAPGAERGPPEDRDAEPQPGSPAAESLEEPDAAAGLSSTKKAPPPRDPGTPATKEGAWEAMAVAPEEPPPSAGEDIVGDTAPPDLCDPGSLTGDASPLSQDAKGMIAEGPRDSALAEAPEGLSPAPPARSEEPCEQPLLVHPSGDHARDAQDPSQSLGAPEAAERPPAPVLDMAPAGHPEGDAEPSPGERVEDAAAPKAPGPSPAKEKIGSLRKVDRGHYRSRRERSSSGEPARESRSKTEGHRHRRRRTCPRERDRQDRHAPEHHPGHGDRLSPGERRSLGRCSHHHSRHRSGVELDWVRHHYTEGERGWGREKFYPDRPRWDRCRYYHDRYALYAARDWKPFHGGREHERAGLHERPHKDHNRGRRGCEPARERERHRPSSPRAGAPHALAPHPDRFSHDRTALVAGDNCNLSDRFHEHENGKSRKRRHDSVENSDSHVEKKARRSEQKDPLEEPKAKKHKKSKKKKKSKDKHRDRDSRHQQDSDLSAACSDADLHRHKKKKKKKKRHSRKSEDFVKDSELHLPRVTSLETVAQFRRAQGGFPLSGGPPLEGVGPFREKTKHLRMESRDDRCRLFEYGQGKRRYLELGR
In short: (§1)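 In triplicate, 495 µg of HEK293T lysate per sample was incubated with fragment at 200 µM or vehicle for 3 h. Biotin-Ahx-Ub-VS was then added to 0.5 µM final for 1 h, and labelled DUBs were captured with NeutrAvidin, digested with LysC and trypsin, and measured by diaPASEF LC-MS/MS. Data are average log2 fragment/vehicle ratios by unpaired t-test from global-median-normalised Spectronaut label-free quantities, restricted to proteins with ≥2 unique peptides.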

[2] = target: USP46 (UniProt P62068)
In short: as §1

[3] = target: T2, USP47 (UniProt Q96K76)
T2 sequence (whole entry): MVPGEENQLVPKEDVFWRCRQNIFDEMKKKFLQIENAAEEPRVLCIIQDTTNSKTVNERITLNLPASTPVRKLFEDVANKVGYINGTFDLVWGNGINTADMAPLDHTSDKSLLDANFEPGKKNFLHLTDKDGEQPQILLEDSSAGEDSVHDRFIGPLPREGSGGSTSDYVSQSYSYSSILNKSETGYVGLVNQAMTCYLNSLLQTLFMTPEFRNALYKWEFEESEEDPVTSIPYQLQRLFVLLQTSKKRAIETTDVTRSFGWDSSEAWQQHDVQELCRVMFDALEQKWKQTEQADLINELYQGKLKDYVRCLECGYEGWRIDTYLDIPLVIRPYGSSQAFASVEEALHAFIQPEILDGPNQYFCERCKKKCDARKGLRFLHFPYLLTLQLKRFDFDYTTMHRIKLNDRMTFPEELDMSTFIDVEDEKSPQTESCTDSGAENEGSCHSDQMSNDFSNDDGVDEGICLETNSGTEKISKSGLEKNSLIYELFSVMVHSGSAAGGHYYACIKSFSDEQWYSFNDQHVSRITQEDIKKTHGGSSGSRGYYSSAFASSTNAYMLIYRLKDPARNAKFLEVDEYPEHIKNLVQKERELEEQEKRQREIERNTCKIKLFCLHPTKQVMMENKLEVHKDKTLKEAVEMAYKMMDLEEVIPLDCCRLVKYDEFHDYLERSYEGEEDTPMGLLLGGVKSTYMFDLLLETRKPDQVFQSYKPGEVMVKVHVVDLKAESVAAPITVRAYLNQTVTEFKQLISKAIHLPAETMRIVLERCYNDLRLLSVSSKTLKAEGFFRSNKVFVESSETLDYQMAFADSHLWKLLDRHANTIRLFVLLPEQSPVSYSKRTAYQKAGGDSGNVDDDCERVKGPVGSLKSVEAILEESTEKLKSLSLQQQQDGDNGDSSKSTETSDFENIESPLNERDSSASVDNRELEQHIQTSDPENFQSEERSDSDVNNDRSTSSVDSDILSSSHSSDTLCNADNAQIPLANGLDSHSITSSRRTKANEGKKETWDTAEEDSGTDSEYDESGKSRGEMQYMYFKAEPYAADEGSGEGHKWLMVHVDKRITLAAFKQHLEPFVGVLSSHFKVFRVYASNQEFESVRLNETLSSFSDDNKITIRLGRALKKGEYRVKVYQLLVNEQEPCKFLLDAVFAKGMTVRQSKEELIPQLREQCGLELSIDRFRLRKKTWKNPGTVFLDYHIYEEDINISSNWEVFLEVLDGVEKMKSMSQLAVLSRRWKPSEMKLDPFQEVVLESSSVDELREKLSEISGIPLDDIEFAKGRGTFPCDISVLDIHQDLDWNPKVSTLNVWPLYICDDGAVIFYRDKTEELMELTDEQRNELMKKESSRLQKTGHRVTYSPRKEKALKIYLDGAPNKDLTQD
In short: as §1

[4] = target: T3, USP48 (UniProt Q86UV5)
T3 sequence (whole entry): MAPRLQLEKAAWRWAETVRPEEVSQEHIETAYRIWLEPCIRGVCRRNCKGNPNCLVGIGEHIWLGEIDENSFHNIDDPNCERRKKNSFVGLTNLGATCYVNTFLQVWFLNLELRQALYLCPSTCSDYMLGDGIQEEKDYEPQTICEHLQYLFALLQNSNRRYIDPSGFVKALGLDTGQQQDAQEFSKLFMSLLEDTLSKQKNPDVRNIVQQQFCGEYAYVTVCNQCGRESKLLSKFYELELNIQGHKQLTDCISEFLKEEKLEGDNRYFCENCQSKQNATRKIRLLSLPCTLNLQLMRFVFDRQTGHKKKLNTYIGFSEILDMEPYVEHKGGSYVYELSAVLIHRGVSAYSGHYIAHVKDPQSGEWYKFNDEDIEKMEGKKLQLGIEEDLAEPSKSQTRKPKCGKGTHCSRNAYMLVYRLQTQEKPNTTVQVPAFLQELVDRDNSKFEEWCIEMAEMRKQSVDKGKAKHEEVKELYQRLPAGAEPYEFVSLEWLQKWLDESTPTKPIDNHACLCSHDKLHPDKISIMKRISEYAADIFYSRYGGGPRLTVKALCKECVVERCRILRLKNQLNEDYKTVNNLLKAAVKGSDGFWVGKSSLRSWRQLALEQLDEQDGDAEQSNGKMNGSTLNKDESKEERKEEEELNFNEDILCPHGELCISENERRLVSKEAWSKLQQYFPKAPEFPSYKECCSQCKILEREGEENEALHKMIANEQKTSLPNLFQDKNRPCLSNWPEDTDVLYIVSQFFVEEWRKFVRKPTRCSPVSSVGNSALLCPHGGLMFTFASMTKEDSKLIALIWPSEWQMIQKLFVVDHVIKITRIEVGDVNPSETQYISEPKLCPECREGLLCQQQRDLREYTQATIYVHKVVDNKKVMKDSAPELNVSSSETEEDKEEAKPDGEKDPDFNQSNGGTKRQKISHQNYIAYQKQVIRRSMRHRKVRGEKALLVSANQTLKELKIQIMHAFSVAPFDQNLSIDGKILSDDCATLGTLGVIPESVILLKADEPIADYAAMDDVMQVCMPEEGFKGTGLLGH
In short: as §1

[5] = target: T4, USP5 (UniProt P45974)
T4 sequence (whole entry): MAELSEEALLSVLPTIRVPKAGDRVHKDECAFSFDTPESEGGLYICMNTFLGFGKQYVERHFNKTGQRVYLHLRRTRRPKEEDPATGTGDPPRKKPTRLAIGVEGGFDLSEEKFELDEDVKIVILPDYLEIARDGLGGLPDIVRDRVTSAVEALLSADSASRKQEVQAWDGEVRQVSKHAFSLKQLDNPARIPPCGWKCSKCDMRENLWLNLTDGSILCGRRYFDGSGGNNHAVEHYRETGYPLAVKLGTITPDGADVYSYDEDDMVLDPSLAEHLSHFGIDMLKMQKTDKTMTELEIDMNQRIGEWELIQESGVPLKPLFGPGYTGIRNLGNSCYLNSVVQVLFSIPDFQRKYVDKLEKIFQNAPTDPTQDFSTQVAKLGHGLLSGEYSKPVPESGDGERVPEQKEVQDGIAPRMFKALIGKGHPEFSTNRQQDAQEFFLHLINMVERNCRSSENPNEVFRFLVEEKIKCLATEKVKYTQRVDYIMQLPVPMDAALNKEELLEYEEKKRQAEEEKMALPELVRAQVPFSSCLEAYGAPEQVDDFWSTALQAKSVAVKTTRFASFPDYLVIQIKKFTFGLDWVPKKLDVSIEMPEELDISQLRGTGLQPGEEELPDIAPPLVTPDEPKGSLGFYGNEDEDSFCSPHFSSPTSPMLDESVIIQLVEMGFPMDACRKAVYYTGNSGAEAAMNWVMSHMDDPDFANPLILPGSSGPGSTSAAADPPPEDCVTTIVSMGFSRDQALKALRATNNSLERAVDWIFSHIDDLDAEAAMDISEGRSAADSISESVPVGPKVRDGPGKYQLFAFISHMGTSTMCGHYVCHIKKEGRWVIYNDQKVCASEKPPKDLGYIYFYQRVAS
In short: as §1

[6] = target: USP54 (UniProt Q70EL1)
In short: as §1

[7] = target: USP7 (UniProt Q93009)
In short: as §1

[8] = target: T5, USP8 (UniProt P40818)
T5 sequence (whole entry): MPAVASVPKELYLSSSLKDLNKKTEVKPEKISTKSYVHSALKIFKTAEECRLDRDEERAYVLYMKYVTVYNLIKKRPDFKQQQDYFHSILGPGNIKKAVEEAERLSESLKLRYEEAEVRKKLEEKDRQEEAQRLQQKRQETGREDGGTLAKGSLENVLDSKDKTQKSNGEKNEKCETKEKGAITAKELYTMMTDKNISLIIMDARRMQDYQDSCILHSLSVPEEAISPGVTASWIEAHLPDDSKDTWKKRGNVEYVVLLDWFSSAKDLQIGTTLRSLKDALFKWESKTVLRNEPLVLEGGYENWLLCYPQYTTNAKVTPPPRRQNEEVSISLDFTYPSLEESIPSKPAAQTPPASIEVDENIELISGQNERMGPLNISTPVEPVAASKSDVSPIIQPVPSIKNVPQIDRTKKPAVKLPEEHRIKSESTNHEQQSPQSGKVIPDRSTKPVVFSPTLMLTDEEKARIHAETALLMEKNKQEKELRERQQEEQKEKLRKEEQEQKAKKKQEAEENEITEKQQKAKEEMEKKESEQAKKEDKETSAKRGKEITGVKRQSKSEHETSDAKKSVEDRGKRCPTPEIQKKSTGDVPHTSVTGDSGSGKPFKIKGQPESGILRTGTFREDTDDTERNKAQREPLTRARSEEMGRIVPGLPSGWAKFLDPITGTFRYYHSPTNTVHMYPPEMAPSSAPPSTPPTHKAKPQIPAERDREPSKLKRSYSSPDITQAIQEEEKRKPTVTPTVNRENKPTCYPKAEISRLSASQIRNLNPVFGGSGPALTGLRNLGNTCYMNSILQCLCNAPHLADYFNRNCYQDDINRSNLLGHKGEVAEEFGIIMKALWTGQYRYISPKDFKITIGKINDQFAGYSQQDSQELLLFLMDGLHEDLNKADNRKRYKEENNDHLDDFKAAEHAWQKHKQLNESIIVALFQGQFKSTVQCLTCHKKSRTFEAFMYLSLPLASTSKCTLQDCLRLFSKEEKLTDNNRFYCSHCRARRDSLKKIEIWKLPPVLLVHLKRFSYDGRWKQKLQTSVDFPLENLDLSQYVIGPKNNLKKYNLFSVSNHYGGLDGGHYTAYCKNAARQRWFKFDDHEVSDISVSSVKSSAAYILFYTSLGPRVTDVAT
In short: as §1

Measured: log2 ratio of Biotin-Ahx-Ub-VS probe labelling

Chain of USP54 (Q70EL1 whole entry): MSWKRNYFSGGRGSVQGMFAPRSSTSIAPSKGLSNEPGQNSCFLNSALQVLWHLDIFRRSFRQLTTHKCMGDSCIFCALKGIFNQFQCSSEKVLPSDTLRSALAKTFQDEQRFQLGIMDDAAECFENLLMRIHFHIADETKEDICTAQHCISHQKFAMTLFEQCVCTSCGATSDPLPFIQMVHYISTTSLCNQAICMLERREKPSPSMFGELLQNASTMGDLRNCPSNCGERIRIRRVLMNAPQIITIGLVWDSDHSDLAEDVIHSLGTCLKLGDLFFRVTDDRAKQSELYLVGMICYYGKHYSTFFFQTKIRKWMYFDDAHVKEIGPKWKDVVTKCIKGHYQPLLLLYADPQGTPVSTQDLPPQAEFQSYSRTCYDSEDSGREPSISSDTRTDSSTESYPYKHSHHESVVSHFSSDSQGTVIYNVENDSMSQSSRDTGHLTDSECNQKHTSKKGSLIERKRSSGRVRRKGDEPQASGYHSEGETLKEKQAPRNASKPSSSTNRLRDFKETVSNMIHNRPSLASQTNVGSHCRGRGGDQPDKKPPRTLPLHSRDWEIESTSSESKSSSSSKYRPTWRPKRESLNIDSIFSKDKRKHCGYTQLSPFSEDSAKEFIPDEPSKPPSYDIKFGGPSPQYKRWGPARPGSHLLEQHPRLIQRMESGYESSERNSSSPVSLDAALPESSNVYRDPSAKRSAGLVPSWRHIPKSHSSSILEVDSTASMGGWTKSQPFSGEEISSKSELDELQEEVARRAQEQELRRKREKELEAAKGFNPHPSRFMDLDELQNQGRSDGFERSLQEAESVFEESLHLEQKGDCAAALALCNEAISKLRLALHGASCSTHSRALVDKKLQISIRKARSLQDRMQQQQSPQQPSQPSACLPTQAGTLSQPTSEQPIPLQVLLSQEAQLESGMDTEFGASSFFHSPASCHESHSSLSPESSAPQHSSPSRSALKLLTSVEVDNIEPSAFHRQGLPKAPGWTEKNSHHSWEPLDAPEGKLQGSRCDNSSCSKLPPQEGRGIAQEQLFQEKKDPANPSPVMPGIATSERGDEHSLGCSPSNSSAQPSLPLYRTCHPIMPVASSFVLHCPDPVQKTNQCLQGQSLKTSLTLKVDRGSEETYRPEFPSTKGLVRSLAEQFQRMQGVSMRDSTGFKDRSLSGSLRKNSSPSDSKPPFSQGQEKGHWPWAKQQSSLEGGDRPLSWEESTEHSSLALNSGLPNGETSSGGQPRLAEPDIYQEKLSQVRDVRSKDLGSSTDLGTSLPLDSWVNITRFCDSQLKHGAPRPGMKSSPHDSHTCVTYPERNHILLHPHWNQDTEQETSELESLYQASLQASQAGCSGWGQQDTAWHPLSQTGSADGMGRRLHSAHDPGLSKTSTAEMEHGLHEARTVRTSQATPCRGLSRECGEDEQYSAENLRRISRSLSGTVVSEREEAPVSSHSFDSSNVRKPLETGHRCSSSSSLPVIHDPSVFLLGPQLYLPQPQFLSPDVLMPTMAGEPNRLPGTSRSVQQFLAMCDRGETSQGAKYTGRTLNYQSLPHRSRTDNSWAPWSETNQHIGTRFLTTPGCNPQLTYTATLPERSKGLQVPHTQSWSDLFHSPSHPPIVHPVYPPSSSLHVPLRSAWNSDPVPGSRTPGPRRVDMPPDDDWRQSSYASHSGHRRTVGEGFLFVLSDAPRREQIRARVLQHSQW
Chain of USP7 (Q93009 whole entry, looked up): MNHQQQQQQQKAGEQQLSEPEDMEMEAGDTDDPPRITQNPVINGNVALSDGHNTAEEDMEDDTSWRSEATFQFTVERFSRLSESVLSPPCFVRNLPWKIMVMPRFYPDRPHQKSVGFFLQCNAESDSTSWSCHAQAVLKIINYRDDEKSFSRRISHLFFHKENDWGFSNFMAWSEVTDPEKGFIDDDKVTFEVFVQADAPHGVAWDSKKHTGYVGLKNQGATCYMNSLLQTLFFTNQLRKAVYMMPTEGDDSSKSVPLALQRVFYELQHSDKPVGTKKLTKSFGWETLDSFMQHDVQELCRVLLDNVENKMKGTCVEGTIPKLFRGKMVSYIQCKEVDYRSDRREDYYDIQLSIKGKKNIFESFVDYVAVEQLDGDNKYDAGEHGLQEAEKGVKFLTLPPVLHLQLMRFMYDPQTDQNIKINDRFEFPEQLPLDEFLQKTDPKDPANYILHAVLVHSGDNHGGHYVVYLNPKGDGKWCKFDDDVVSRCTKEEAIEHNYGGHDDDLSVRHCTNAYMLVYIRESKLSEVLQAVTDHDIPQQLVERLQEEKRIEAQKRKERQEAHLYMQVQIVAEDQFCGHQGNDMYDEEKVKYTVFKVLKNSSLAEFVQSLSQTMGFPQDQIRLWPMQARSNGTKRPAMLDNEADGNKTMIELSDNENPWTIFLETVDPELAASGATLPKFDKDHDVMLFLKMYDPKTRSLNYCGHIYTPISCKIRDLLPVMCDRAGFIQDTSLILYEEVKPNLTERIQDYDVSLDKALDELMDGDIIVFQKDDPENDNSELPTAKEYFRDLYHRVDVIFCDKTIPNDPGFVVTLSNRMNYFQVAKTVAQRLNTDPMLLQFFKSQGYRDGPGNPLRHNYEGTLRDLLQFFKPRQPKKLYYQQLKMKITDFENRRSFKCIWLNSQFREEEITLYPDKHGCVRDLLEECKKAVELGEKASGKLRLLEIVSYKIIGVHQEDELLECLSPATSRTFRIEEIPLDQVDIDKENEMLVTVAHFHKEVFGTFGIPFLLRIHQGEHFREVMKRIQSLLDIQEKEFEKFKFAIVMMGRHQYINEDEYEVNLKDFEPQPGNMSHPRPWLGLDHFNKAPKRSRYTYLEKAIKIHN
Chain of USP46 (P62068 whole entry): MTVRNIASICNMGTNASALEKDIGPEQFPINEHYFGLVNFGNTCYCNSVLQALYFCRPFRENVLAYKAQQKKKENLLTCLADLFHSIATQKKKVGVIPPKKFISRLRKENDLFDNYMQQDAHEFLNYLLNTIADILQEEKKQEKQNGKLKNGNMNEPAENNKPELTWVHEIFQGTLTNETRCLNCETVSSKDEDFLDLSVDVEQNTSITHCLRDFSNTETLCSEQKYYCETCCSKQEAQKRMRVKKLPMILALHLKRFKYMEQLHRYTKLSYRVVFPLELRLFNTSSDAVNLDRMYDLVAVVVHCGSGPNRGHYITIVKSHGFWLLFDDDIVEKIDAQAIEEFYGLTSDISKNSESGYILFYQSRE

CC(NC(=O)CCl)c1ccc2[nH]ncc2c1 (stereo not drawn)
inactive: [1] 0.605 | [2] -0.239 | [3] 0.0542 | [4] -0.411 | [5] -0.557 | [6] 0.532 | [7] -0.578 | [8] -0.403
